# Measurements taken from the supplement of paper PMC10849652.
# Of roughly 8,800 targets only a part is listed; those with a hit were picked by preference. About 0.5% of all pairs of compound and target were hits. Unmarked numbers belong to inactive results.
# Tests used:
# Test in all cases: log2 fold change, soluble protein after heating vs DMSO (PISA); higher = thermal stabilisation; K562 lysate, 10 uM; active = over 0.2 and 3.5 SD of the protein, either way, in both replicates (recomputed)
# alvocidib = compound: CN1CC[C@H](c2c(O)cc(O)c3c(=O)cc(-c4ccccc4Cl)oc23)[C@H](O)C1 [alvocidib]
# Summary of the method: (§1)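 Dounce homogenisation of K562 pellets in PBS pH 7.4 with 1 mM MgCl2 produced a crude extract, used at 1 mg/mL protein. Exposure to 10 μM compound lasted 30 min, and aliquots were then heated for 3 min across 48°C-58°C, pooled and brought to 0.5% NP-40 at 4°C. The supernatant after 21,000xg for 90 min was quantified by TMTpro 16plex LC-MS/MS with channel sums equalised. Duplicate values are given as log-two fold change in thermal stability relative to solvent controls.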
# Tubastatin A = compound: CN1CCc2c(c3ccccc3n2Cc2ccc(C(=O)NO)cc2)C1 [Tubastatin A]
# Summary of the method: as §1
# [1] = compound: CNC(=O)C1=CC=CC=C1NC2=NC(=NC=C2Cl)NC3=C(C=C(C=C3)N4CCOCC4)OC
# Summary of the method: as §1
# defactinib = compound: CNC(=O)c1ccc(Nc2ncc(C(F)(F)F)c(NCc3nccnc3N(C)S(C)(=O)=O)n2)cc1 [defactinib]
# Summary of the method: as §1
# [2] = compound: CNc1nc(-c2ccc3c(N)n[nH]c3c2)cc(N2C[C@@H](C(=O)NC3CCCCC3)CC[C@H]2C)n1
# Summary of the method: as §1
# encorafenib = compound: COC(=O)N[C@@H](C)CNc1nccc(-c2cn(C(C)C)nc2-c2cc(Cl)cc(NS(C)(=O)=O)c2F)n1 [encorafenib]
# Summary of the method: as §1
# [3] = compound: COC(=O)[C@H](CCSC)NC(=O)C1=C(C=C(C=C1)NC[C@H](CS)N)C2=CC=CC=C2
# Summary of the method: as §1
# alisertib = compound: COc1cc(Nc2ncc3c(n2)-c2ccc(Cl)cc2C(c2c(F)cccc2OC)=NC3)ccc1C(=O)O [alisertib]
# Summary of the method: as §1
# [4] = compound: COc1cc2nc(-c3cc(F)ccc3O)nc(N[C@@H]3CNC[C@H]3C(C)(C)O)c2cc1OC
# Summary of the method: as §1
# gefitinib = compound: COc1cc2ncnc(Nc3ccc(F)c(Cl)c3)c2cc1OCCCN1CCOCC1 [gefitinib]
# Summary of the method: as §1
# Chain of UniProt P33121 (P33121 whole entry, looked up): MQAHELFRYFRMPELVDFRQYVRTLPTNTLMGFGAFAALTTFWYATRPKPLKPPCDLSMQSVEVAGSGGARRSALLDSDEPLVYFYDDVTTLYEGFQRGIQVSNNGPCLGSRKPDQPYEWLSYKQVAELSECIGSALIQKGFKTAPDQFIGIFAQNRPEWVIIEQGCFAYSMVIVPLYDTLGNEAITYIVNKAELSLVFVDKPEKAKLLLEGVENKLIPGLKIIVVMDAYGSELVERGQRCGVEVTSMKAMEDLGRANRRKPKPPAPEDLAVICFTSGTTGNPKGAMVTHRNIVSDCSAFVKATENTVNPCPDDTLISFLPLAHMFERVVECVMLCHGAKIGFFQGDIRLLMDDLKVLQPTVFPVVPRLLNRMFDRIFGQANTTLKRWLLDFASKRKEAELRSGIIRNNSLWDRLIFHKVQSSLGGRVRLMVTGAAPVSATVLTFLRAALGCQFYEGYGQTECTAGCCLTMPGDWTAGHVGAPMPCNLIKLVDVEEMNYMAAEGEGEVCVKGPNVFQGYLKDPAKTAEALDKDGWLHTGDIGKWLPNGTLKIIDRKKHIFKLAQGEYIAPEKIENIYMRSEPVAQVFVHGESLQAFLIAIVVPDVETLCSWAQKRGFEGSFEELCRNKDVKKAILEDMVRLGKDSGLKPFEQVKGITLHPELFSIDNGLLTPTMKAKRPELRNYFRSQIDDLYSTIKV
# Chain of UniProt Q5VST6 (Q5VST6 whole entry, looked up): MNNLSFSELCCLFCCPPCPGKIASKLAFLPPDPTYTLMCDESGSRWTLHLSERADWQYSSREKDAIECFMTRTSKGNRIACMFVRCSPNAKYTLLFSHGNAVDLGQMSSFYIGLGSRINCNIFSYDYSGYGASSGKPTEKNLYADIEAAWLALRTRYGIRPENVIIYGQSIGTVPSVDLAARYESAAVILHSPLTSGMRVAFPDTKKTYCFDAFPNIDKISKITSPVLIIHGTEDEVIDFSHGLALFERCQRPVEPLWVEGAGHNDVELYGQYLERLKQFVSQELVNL
# Chain of UniProt Q562R1 (Q562R1 whole entry, looked up): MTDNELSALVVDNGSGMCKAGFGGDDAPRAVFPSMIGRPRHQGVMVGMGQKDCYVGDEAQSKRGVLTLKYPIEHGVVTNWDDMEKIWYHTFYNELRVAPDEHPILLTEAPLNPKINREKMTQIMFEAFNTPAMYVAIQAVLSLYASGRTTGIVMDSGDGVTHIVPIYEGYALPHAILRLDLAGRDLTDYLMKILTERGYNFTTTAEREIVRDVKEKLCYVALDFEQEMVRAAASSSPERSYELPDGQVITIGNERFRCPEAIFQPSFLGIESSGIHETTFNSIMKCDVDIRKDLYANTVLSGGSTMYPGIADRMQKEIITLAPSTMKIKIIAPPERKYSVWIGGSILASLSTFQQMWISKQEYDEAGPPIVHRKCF
# Chain of UniProt Q96BM9 (Q96BM9 whole entry, looked up): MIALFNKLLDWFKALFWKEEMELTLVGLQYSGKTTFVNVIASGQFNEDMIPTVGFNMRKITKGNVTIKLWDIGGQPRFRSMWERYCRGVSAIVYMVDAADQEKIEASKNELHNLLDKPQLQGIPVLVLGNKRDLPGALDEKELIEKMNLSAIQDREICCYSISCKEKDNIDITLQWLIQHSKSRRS
# Chain of UniProt Q9Y4X0 (Q9Y4X0 whole entry, looked up): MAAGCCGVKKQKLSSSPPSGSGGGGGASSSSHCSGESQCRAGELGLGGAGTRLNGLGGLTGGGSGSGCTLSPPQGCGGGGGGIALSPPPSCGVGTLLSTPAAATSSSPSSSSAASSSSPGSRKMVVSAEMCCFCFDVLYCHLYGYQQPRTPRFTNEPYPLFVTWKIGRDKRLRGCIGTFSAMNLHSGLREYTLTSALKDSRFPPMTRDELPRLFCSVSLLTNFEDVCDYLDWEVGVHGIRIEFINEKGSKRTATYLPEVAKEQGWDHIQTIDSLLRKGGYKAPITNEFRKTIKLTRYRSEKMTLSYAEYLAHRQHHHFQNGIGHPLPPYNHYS
# Chain of UniProt O60488 (O60488 whole entry, looked up): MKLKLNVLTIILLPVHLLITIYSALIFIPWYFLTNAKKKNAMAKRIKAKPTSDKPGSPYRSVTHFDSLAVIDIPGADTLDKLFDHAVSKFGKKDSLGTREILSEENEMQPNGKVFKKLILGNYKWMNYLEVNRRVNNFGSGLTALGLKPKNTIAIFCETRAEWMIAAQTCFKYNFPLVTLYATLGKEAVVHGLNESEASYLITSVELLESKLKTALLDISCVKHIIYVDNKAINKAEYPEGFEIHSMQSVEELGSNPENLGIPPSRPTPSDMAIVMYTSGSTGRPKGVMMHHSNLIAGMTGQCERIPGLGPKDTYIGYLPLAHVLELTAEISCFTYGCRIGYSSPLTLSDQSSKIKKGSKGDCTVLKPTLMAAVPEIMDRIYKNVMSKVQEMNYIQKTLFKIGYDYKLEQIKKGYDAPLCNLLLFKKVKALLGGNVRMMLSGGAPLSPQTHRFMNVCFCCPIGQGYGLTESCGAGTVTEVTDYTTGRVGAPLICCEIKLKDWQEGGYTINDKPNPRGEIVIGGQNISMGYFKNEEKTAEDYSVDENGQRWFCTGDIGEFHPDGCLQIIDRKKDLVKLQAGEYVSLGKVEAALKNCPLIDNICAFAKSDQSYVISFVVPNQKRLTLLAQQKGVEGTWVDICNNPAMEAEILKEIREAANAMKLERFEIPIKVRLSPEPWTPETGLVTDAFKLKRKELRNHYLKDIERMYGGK
# Chain of UniProt P08758 (P08758 whole entry, looked up): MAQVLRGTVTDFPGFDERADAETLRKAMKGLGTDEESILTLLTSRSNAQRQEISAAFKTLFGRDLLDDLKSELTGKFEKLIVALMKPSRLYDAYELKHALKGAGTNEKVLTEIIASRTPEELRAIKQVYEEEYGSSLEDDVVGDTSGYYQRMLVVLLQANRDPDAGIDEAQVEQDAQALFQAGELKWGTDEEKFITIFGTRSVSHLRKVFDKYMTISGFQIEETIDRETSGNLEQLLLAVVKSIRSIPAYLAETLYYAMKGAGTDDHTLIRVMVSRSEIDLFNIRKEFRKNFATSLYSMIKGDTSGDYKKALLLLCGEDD
# Chain of UniProt Q9UJX3 (Q9UJX3 whole entry, looked up): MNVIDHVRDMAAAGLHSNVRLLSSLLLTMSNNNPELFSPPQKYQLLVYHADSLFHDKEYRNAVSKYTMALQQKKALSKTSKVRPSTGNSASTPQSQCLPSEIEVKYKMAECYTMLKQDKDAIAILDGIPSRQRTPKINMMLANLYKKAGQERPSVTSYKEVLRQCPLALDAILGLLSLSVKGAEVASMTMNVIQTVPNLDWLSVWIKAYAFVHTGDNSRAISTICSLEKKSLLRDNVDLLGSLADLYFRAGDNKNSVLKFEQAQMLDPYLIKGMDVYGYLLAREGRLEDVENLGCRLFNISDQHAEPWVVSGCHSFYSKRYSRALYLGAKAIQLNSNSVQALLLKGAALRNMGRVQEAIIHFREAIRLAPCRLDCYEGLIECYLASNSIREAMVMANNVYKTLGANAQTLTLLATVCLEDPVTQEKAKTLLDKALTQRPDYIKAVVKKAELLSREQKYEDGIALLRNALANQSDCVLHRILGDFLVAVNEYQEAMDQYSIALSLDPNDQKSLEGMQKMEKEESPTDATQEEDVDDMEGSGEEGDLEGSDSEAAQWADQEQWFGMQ
# Chain of UniProt Q9BVK2 (Q9BVK2 whole entry, looked up): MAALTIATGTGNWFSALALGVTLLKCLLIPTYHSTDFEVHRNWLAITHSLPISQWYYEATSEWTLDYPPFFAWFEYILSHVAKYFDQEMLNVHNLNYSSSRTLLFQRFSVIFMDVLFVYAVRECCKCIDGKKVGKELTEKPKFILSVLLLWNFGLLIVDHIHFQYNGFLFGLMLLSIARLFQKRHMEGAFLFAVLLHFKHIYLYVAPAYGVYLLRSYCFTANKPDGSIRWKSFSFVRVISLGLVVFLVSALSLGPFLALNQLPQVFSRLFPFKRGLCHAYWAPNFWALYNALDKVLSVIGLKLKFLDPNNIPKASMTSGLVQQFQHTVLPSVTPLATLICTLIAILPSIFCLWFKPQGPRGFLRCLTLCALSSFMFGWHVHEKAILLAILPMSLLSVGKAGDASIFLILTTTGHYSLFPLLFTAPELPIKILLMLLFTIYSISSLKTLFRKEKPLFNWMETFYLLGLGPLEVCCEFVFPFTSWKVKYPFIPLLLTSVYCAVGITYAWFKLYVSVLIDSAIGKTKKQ
# Chain of UniProt Q96GS6 (Q96GS6 whole entry, looked up): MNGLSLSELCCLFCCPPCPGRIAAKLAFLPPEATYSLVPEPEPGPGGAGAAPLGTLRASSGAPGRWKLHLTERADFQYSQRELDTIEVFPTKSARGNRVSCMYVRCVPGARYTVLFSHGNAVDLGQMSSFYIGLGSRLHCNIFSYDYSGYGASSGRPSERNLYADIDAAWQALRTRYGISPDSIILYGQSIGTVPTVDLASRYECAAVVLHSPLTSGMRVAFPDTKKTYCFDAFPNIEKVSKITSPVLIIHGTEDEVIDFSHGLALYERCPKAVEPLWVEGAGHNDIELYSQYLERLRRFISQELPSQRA
# Chain of UniProt P08243 (P08243 whole entry, looked up): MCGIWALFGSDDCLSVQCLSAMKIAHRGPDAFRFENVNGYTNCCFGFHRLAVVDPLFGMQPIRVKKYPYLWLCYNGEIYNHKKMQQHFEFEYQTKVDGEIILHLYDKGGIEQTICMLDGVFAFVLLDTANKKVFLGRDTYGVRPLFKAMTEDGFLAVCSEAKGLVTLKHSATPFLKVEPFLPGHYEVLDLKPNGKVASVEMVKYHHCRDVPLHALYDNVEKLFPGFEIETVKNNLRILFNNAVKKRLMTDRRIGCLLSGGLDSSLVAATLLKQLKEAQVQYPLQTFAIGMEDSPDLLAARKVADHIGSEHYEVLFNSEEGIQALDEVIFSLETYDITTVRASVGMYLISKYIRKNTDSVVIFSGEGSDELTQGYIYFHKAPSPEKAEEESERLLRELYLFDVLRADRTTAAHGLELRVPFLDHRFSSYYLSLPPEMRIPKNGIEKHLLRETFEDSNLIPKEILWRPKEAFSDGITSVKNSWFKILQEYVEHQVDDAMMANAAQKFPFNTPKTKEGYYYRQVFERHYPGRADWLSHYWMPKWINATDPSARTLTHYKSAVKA
Target,log2 fold change (alvocidib),log2 fold change (Tubastatin A),log2 fold change [1],log2 fold change (defactinib),log2 fold change [2],log2 fold change (encorafenib),log2 fold change [3],log2 fold change (alisertib),log2 fold change [4],log2 fold change (gefitinib)
ARHGAP21 (UniProt Q5T5U3),0.032,0.008,0.03,0.015,0.056,0.079,0.101,-0.023,-0.007,-0.095
ABHD17A isoform 2 (UniProt Q96GS6),-0.025,0.023,-0.025,-0.009,0.01,-0.009,-0.222,-0.12,0.04,0.044
ABHD16A (UniProt O95870),0.036,0.066,-0.077,0.009,0.054,-0.074,0.245 (active),-0.029,-0.004,-0.021
ANKRD30B (UniProt Q9BXX2),-0.307,0.007,-0.01,-0.155,0.284,-0.113,0.164,-0.002,-0.067,-0.036
ANAPC7 (UniProt Q9UJX3),0.011,-0.1,0.036,0.014,-0.03,0.026,0.002,-0.001,0.005,0.017
ADD1 isoform 3 (UniProt P35611),0.016,0.007,-0.013,0.015,0.031,0.004,-0.034,0.03,0.006,-0.01
ACSL1 (UniProt P33121),0.02,-0.169,0.001,0.096,-0.062,0.007,-0.052,0.057,-0.08,-0.036
AMMECR1 (UniProt Q9Y4X0),-0.014,0.022,0.02,0.02,0.003,0.02,-0.01,-0.031,0.011,-0.019
AKT2 (UniProt P31751),0.001,-0.061,0.036,-0.013,-0.064,0.028,0.037,0.003,-0.005,-0.013
ACTBL2 (UniProt Q562R1),-0.083,-0.111,-0.01,0.093,-0.008,-0.226,0.005,-0.273,0.009,-0.223
ABHD17B (UniProt Q5VST6),0,-0.016,-0.003,0.064,-0.099,0.059,-0.642 (active),0.06,-0.011,0.043
ADK (UniProt P55263),0.246,-0.025,0.178,0.026,0,-0.048,0.068,-0.063,-0.015,0.158
APOBEC3C (UniProt Q9NRW3),-0.019,-0.121,0.018,0.013,-0.007,0.047,-0.067,0.009,0.003,-0.005
ACIN1 isoform 5 (UniProt Q9UKV3),-0.038,0.039,-0.034,-0.009,0.053,-0.004,-0.01,0.032,-0.003,0.001
ALDH1A1 (UniProt P00352),0.06,-0.004,0.004,-0.007,-0.037,-0.009,-0.043,0.01,-0.001,-0.017
ACYP1 (UniProt P07311),0.084,0.008,-0.002,0.014,-0.018,-0.018,-0.016,0.012,-0.008,0.026
ARHGAP25 isoform 4 (UniProt P42331),-0.032,-0.122,0.04,0.055,0.054,-0.009,0.038,0.012,-0.004,-0.009
ASNS (UniProt P08243),0.019,-0.025,-0.036,0.006,0.027,-0.009,-0.12,0.019,0.009,0.004
AGO4 (UniProt Q9HCK5),-0.013,-0.003,0.003,-0.027,-0.214 (active),0.025,-0.092,-0.008,0.037,-0.015
ARL8A (UniProt Q96BM9),0.082,0.043,0.06,0.019,0.204,-0.048,-0.03,-0.186,0.027,0.013
ANXA5 (UniProt P08758),0.04,0,-0.023,-0.002,-0.067,-0.016,0.049,0.052,-0.009,0.049
ALG8 (UniProt Q9BVK2),0.004,-0.118,-0.007,0.001,-0.012,0.04,-0.09,0.076,-0.019,0.103
ARHGEF1 (UniProt M0QZR4),0.011,-0.085,0.016,-0.005,-0.016,0.022,0.063,0.001,-0.01,-0.014
ANLN (UniProt Q9NQW6),-0.037,-0.196,0.058,0.012,0.011,0.036,0.102,0.051,0.004,0.03
ABI1 isoform 9 (UniProt Q8IZP0),-0.096,0.053,0.005,-0.038,0.025,0.003,-0.057,-0.02,0.018,-0.015
APOB (UniProt P04114),-0.078,0.099,-0.021,-0.04,0.264,-0.008,0.003,-0.024,0.023,0.014
ACSL4 (UniProt O60488),0.023,-0.06,0.047,0.054,-0.034,0.003,0.073,-0.017,0.019,0.014
ARAF (UniProt P10398),0.036,-0.08,0.019,-0.039,-0.105,0.307 (active),0.093,-0.048,0.007,0.019
ACIN1 (UniProt E7EQT4),-0.093,0.095,0.003,-0.038,0.06,0.022,-0.033,-0.039,-0.011,0.051
